In PubChem BioAssay (NCI):
Compounds without any hit were thinned out: in the full panel of roughly 79,000, 15% have a hit. Values without a mark were called inactive. Activity calls are given as the source filed them. No stated cut-off is given here; in the data, active means growth inhibition above about 70%; inactive means the rest.

Assays:
[1] = NCI Yeast Anticancer Drug Screen. Data for the rad50 strain (AID 155);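 further: 0% = growth of vehicle-only cultures of the same strain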; conditions: S. cerevisiae rad50 strain growth inhibition, hits give high values
Summary of the method: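 Readout: growth inhibition relative to vehicle-treated cultures. Compound exposure was carried out in a genetically defined yeast strain deficient in DNA damage repair.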

[2] = NCI Yeast Anticancer Drug Screen. Data for the mec2-1 strain (AID 157); conditions: S. cerevisiae mec2-1 strain, hits give high values
Summary of the method: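 Using mec2-1 yeast: add compound, measure growth, express inhibition versus vehicle-treated cultures.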

[3] = NCI Yeast Anticancer Drug Screen. Data for the sgs1 mgt1 strain (AID 161);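 further: 0% = growth of cultures given vehicle only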; conditions: S. cerevisiae sgs1 mgt1 strain, hits give high values
Summary of the method: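 Yeast cells carrying a defined DNA-repair defect were exposed to test compounds. Growth inhibition was measured relative to vehicle-treated controls.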

[4] = NCI Yeast Anticancer Drug Screen. Data for the cln2 rad14 strain (AID 165);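 further: 0% = growth equal to vehicle treated cultures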; conditions: S. cerevisiae cln2 rad14 strain, hits give high values
Summary of the method: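 Yeast strain cln2 rad14, bearing defects in cell cycle control and DNA repair, serves as the test system; values reflect growth inhibition compared with vehicle.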

[5] = NCI Yeast Anticancer Drug Screen. Data for the bub3 strain (AID 167); conditions: S. cerevisiae bub3 mutant strain, hits give high values
Summary of the method: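 Readout: yeast growth inhibition, expressed relative to vehicle-only wells. The test organism is a mutant strain from a panel with lesions in DNA repair or checkpoint genes.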

[6] = NCI Yeast Anticancer Drug Screen. Data for the mlh1 rad18 strain (AID 175); conditions: S. cerevisiae mlh1 rad18 strain growth inhibition, hits give high values
Summary of the method: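 Steps: expose repair-defective yeast to compound; measure growth; express inhibition against vehicle-treated controls.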

[7] = at 5.0 µM (retest, dose inferred, filed as 0.5)
[8] = at 50.0 µM (retest, dose inferred, filed as 5.0)

In the case of `O=[n+]1c2c(n([O-])c3ccc4ccccc4c31)-c1cccc3cccc-2c13`, the growth inhibition [1, 7] is reported as 1%, the growth inhibition [1, 8] is reported as 7% and the growth inhibition ([1]; at 50.0 µM) is reported as 2.4%. The growth inhibition [2, 7] was -1%, the growth inhibition [2, 8] was -3% and the growth inhibition ([2]; at 50.0 µM) was 15.2%. It also gave a growth inhibition [3, 7] of -4%, a growth inhibition [3, 8] of -5% and a growth inhibition ([3]; at 50.0 µM) of 11.1%. For the same molecule, the growth inhibition [4, 7] was 3%, the growth inhibition [4, 8] was -7% and the growth inhibition ([4]; at 50.0 µM) was 55.9%. It also gave a growth inhibition [5, 7] of -1%, a growth inhibition [5, 8] of -9% and a growth inhibition ([5]; at 50.0 µM) of 19.7%. It also gave a growth inhibition [6, 7] of -2%, a growth inhibition [6, 8] of 1% and a growth inhibition ([6]; at 50.0 µM) of -5.75%.
For `COc1ccc2c(C)cc(N/N=C/c3cccc(C)n3)nc2c1`, the growth inhibition [1, 7] was -1%, the growth inhibition [1, 8] was 4% and the growth inhibition ([1]; at 50.0 µM) was 75.1% (active). For the same molecule, the growth inhibition [2, 7] was -2%, the growth inhibition [2, 8] was 8% and the growth inhibition ([2]; at 50.0 µM) was 31.2%. The growth inhibition [3, 7] was 4%, the growth inhibition [3, 8] was 28% and the growth inhibition ([3]; at 50.0 µM) was 97.4% (active). For the same molecule, the growth inhibition [4, 7] was 5%, the growth inhibition [4, 8] was 5% and the growth inhibition ([4]; at 50.0 µM) was 19.1%. The growth inhibition [5, 7] was -4%, the growth inhibition [5, 8] was -4% and the growth inhibition ([5]; at 50.0 µM) was 22.2%. For the same molecule, the growth inhibition [6, 7] was -5%, the growth inhibition [6, 8] was 19% and the growth inhibition ([6]; at 50.0 µM) was 28.8%.
In the case of `Nc1ccc(C(=O)N/C(=C\C=C\c2ccco2)c2nc3c4c(ccc3[nH]2)C(=O)c2ccccc2C4=O)cc1`, the growth inhibition [1, 7] is reported as 23%, the growth inhibition [1, 8] is reported as 75% (active) and the growth inhibition ([1]; at 50.0 µM) is reported as 90.8% (active). The growth inhibition [2, 7] was 1%, the growth inhibition [2, 8] was 28% and the growth inhibition ([2]; at 50.0 µM) was 62.1%. The growth inhibition [3, 7] was 3%, the growth inhibition [3, 8] was 35% and the growth inhibition ([3]; at 50.0 µM) was 74.8% (active). For the same molecule, the growth inhibition [4, 7] was 0%, the growth inhibition [4, 8] was 9% and the growth inhibition ([4]; at 50.0 µM) was 44.7%. For the same molecule, the growth inhibition [5, 7] was 2%, the growth inhibition [5, 8] was 22% and the growth inhibition ([5]; at 50.0 µM) was 31.9%. For the same molecule, the growth inhibition [6, 7] was 10%, the growth inhibition [6, 8] was 12% and the growth inhibition ([6]; at 50.0 µM) was 90.5% (active).
With `CCCCNC(=O)OCc1c(COC(=O)NCCCC)c(-c2ccc(Cl)c(Cl)c2)n2c1CCC2` the growth inhibition [1, 7] was 33%, the growth inhibition [1, 8] was 98% (active) and the growth inhibition ([1]; at 50.0 µM) was 26.6%. For the same molecule, the growth inhibition [2, 7] was 27%, the growth inhibition [2, 8] was 99% (active) and the growth inhibition ([2]; at 50.0 µM) was 7.3%. The growth inhibition [3, 7] was 48%, the growth inhibition [3, 8] was 99% (active) and the growth inhibition ([3]; at 50.0 µM) was 31.2%. The growth inhibition [4, 7] was 53%, the growth inhibition [4, 8] was 98% (active) and the growth inhibition ([4]; at 50.0 µM) was 70%. For the same molecule, the growth inhibition [5, 7] was 56%, the growth inhibition [5, 8] was 98% (active) and the growth inhibition ([5]; at 50.0 µM) was 4.4%. The growth inhibition [6, 7] was 25%, the growth inhibition [6, 8] was 98% (active) and the growth inhibition ([6]; at 50.0 µM) was 31.8%.
Work on `CN(C)CC(CN1CCCC1)C(=O)c1ccccc1` (stereo not given) yielded a growth inhibition [1, 7] of 13%, a growth inhibition [1, 8] of 24% and a growth inhibition ([1]; at 50.0 µM) of 56.6%. It also gave a growth inhibition [2, 7] of -2%, a growth inhibition [2, 8] of 36% and a growth inhibition ([2]; at 50.0 µM) of 41.4%. It also gave a growth inhibition [3, 7] of 13%, a growth inhibition [3, 8] of 32% and a growth inhibition ([3]; at 50.0 µM) of 66.5%. The growth inhibition [4, 7] was 26%, the growth inhibition [4, 8] was 33% and the growth inhibition ([4]; at 50.0 µM) was 11.2%. The growth inhibition [5, 7] was 6%, the growth inhibition [5, 8] was 39% and the growth inhibition ([5]; at 50.0 µM) was 65.5%. For the same molecule, the growth inhibition [6, 7] was 15%, the growth inhibition [6, 8] was 32% and the growth inhibition ([6]; at 50.0 µM) was 75.2% (active).
